According to article PMC4336329 (PLoS ONE, 2015):
In all, about 310,000 compounds went through this assay and about 14,000 (4.5%) showed an effect of 50% or more. The effect is printed as a negative number. The entries come from a sample that favours strong results as a whole.

target: human ether-à-go-go-related gene (hERG) potassium channel (human, UniProt Q12809); experiment: primary screen, population patch clamp on CHO cells stably expressing hERG; higher = less effect of the substance
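Further: peak tail current of the secondary pulse compared with the same well before compound.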

Chain of human ether-à-go-go-related gene (hERG) potassium channel (Q12809 whole entry, looked up): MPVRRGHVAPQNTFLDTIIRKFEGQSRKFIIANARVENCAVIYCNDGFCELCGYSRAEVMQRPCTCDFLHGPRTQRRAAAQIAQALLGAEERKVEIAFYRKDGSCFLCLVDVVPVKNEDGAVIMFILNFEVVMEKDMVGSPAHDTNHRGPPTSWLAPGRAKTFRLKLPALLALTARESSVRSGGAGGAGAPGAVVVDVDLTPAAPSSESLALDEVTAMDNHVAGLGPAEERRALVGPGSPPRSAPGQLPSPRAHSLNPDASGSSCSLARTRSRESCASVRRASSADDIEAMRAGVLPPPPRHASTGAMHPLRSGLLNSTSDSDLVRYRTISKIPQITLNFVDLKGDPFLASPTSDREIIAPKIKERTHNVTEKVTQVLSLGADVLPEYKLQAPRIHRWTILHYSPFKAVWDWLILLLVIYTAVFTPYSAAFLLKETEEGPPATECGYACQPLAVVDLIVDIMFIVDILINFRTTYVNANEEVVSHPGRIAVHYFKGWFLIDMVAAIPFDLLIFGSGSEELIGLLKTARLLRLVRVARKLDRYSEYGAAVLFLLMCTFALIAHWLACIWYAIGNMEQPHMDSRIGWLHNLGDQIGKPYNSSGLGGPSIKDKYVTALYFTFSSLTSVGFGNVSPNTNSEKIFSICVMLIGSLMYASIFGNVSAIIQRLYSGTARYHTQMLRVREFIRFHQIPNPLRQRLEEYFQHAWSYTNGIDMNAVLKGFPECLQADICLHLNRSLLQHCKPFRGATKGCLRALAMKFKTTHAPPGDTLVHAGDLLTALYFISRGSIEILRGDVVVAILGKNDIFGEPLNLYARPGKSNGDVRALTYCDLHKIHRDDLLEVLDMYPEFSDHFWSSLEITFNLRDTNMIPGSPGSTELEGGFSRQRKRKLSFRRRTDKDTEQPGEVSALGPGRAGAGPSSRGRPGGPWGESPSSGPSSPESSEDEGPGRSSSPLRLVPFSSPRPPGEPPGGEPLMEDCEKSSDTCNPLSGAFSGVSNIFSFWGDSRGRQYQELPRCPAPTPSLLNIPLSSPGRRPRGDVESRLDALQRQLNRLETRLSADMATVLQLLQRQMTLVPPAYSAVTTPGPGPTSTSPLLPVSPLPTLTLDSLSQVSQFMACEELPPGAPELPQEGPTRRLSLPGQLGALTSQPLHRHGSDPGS

SMILES	hERG current change (%, negative = inhibition) at 10uM
CCOC(=O)N1CCN(S(=O)(=O)c2ccc(C(=O)N(CCN(C)C)c3nc4c(C)cccc4s3)cc2)CC1.Cl	-37.5%
Cc1ccc(S(=O)(=O)c2c(C)cc(C)[nH]c2=O)cc1	20.3%
Cc1cc(C)cc(Oc2ccc(-c3nnc(-c4ccccc4)o3)cc2[N+](=O)[O-])c1	7.94%
Cc1cccc(CN2CCN(c3nc4nonc4nc3NC3CC3)CC2)c1	-4.44%
CCn1c(SCc2ccc(Cl)cc2)nnc1-c1ccccc1	-44.4%
Br.CCn1c(=N)n(Cc2ccccc2F)c2ccccc21	-37.5%
CCC1=C/C(=C/c2sc3ccccc3[n+]2CC)CC(C)(C)C1.[I-]	11.5%
CC(=O)NCCC(=O)Nc1cc(S(=O)(=O)N2CCCCC2)ccc1N1CCCCC1	-5.37%
CCN1CCc2c(sc(N)c2C#N)C1	5.55%
O=C(CSCc1ccccc1)N1CCN(Cc2ccc3c(c2)OCO3)CC1	-22%
CCOC(=O)c1c(NC(=O)Cc2ccccc2)sc2c1CC(C)(C)NC2(C)C	-52%
CC(=O)c1c(N2CCN(c3ccccn3)CC2)nc(=S)n(-c2ccccc2)c1C	-32.3%
COc1ccc(-n2c(SCC(=O)Nc3ccccc3)nnc2-c2ccoc2C)cc1	-71.8%
COc1ccc(CNC(=O)Cc2cccs2)cc1	15%
O=C(NCc1cccc(F)c1)C1CCC(=O)N(CCc2cccc(F)c2)C1 (stereo not shown)	-30.7%
CCn1ccnc1CN1CCCC(C(=O)c2cc(F)ccc2OC)C1 (stereo not shown)	-33%
Cc1cc(=O)n2nc(N3CCCC(C(=O)NC4CCCCC4C)C3)sc2n1 (stereo not shown)	9.32%
CCOC(=O)c1ccc(/[N+]([O-])=C/c2ccccc2)cc1	0.217%
CCOC(=O)C1CCCN(C(=O)c2cc(Nc3ccc(OC)c(OC)c3)nc3ccccc23)C1 (stereo not shown)	-14.9%
CCOc1ccc(NC(=O)CN(C)C(=O)CC(NC(=O)c2ccccc2)c2ccccc2)cc1OCC (stereo not shown)	-51.9%
O=C(Nc1ccc(Nc2ccccc2)cc1)c1c(F)c(F)c(F)c(F)c1F	22.9%

SMILES	hERG current change (%, negative = inhibition) at 10uM
O=C(Nc1ccccc1N1CCN(C(=O)c2ccc(Cl)cc2)CC1)c1ccc2c(c1)OCO2	-46.8%
CN(C)CCN(C(=O)c1ccc2c(c1)OCCO2)c1nc2cc3c(cc2s1)OCO3.Cl	-41.9%
C[C@H](NC(=O)OC(C)(C)C)C(=O)N/N=C/c1ccc2nccnc2c1	21.7%
Cc1cc(C)nc(SCCCNCc2ccccc2)n1.Cl	-3.19%
O=C(NCc1ccccn1)c1ccc(OC2CCN(Cc3ccc(F)cc3F)CC2)cc1	-25.9%
Cc1ccc(Sc2c(C)nn(C(=O)C3CC3)c2C)cc1	11.6%
COc1ccc(OCC(O)CN2CCN(c3ccc(OC)cc3)CC2)cc1.Cl (stereo not shown)	-37.7%
CCOC(=O)c1sc(NC(=O)c2ccncc2)c(C#N)c1C	22.8%
Cc1ccc(-c2nn(-c3ccccc3)cc2C(=O)NCC2CCCO2)cc1 (stereo not shown)	-25.8%
CN1CCN(CCCNC(=O)c2ccc(NC(=O)C3=CSCCO3)cc2)CC1	11.5%
CCOc1ccc(NC(=O)CN(C)C(=O)c2cc([N+](=O)[O-])ccc2N2CCCCC2)cc1OCC	-43.9%
Cc1ccc(S(=O)(=O)N2CCOCC2)cc1C(=O)OCC(=O)c1ccc(Br)cc1	14.7%
COc1cc(OC)c(N(C)C(=O)c2cc3c(s2)-c2ccccc2S(=O)(=O)C3)cc1Cl	-13.2%
COc1cc(Cl)c(C)cc1NC(=O)CSc1cc(Cl)ccc1Cl	7.31%
CC(C)(C)NC(=O)NC(=O)C[n+]1ccc(Cc2ccc([N+](=O)[O-])cc2)cc1.[Cl-]	-5.27%
CC1CCCN(C(=S)Nc2ccc3nc4n(c(=O)c3c2)CCCCC4)C1 (stereo not shown)	-66.1%
N#CC1(NC(=O)COC(=O)C23CC4CC(CC(O)(C4)C2)C3)CCCCC1	4.38%
COC(=O)[C@@H]1[C@H]2C[C@H]3c4[nH]c5ccccc5c4CCN3C[C@@H]2CC[C@@H]1O	-57.5%
CCOc1ccc(NS(=O)(=O)c2ccc(C(=O)NCC3(N4CCCCC4)CCCCC3)cc2)cc1	-11%
COc1cc(OC)c(NC(=O)CN(C)S(=O)(=O)c2ccc3[nH]c(=O)oc3c2)cc1Cl	3.44%
CCC(C)NC(=O)Cn1cc2c(n1)CCC(C)C2 (stereo not shown)	13.8%

SMILES	hERG current change (%, negative = inhibition) at 10uM
O=C(c1cccnc1)N1CCN(S(=O)(=O)c2ccc(S(=O)(=O)N3CCCC3)cc2)CC1	9.65%
Cc1cc(C(=O)NC2CC(C)(C)Cc3c2cnn3-c2cccc(F)c2)nn1C (stereo not shown)	-2.79%
CSc1ccc(C(=O)C2CCCN(C(=O)c3cccnc3SC)C2)cc1 (stereo not shown)	-32.4%
CCN(CC(=O)NCc1ccc(Cl)cc1)C(=O)c1cc2ccccc2o1	-32.2%
CC(=O)N1CCN(CC(=O)Nc2ccccc2Sc2ccc(Cl)cc2)CC1	-78%
CN1CCc2c(sc(N)c2C(=O)O)C1	20.8%
Cc1cc(N2CCN(CC(O)C(F)(F)F)CC2)c2ccccc2n1 (stereo not shown)	-40.7%
Fc1ccc(-c2nnc(Cc3ccc(Cl)cc3)o2)cc1	-16.7%
CCCCNCCOCCSc1ccc(Cl)cc1.O=C(O)C(=O)O	-43.5%
Cl.NC(=O)c1c(NC(=O)c2ccccc2)sc2c1CCN(Cc1ccccc1)C2	7.85%
COc1ccc(S(=O)(=O)N2CCN(C(=O)[C@H](Cc3ccccc3)NC(=O)c3ccco3)CC2)cc1	-28.6%
CC#CC(=O)N1CCC(CO)(CCc2ccccc2)CC1	1.33%
O=C(O)CC(CC(=O)Nc1ccc(-c2ccccc2)cc1)c1ccccc1 (stereo not shown)	9.93%
O=C(NCCN1CCOCC1)c1cc2cc([N+](=O)[O-])ccc2s1	-63.3%
Cc1nc(C(=O)NNC(=O)c2ccc(Cl)cc2)c(C(F)(F)F)o1	7.36%
CCn1c(Cc2ccccc2)nnc1SCC(=O)Nc1nc(C)c(C)s1	9.3%
CCOc1ccc(CNC(=O)CCCn2ccc3cc(S(=O)(=O)N4CCCC4)ccc32)cc1	-32.7%
CCCN1CCC(=O)N([C@H](CSc2ccc(Br)cc2)c2ccccc2)CC1	-76.2%
COc1ccc(CN2C3CCC2CC(NC(=O)c2cccc(F)c2)C3)cc1 (stereo not shown)	-75.2%
CC(C)C[C@@H](CSc1ccccc1)N1CCN(CC(C)C)CCC1=O	-75%
CCOC(=O)COc1ccc(S(=O)(=O)N2CCN(c3ccccc3)CC2)cc1	-39%

SMILES	hERG current change (%, negative = inhibition) at 10uM
CCS(=O)(=O)c1ccc2oc(Nc3ccc(OC)c(OC)c3)nc2c1	8.05%
Cc1ccc(C(=O)N/C(=C\c2ccc(-c3cccc([N+](=O)[O-])c3)o2)C(=O)NCCCN2CCOCC2)cc1	-74.9%
CCCCC1=C([O-])C2N=CC=CC2=[N+](c2ccccn2)C1=O (stereo not shown)	0.715%
Cn1ncc(Br)c1C(=O)N1CCCC1	19%
CCc1nnc(NC(=O)CSc2nnc(CNc3ccc(OC)cc3)n2CC)s1	13.1%
CC(C)(C)c1ccc(C(=O)NCCCN2CCN(CCCNC(=O)c3ccc(C(C)(C)C)cc3)CC2)cc1	-63.6%
O=C(NCCN1CCOCC1)c1cccc(Br)c1	-3.21%
Cc1cc(C)[n+](-c2ccc(Oc3ccccc3)c(S(=O)(=O)[O-])c2)[nH]1	13.6%
COc1ccc(C)cc1NC(=O)C(C)N1CCOCC1.Cl (stereo not shown)	9.06%
CC(C)(C)OC(=O)N1CCC(c2c(C(=O)NCC3CCN(C4CCCC4)C3)cnn2-c2ccc(F)cc2)CC1 (stereo not shown)	-50.5%
CCOc1ccc(CN2CCC(C(=O)N3CCN(c4ccccc4F)CC3)CC2)cc1OC.O=C(O)C(=O)O	-64.8%
Cc1ccc(S(=O)(=O)NC(C)c2ccccc2)cc1[N+](=O)[O-] (stereo not shown)	9.16%
O=[N+]([O-])c1ccc(C23CC4CC(CC(O)(C4)C2)C3)cc1	-37.8%
CCOC(=O)C1(CCc2ccccc2)CCN(Cc2cccc3c2OCO3)CC1	-75%
O=C(Nc1ccc2c(c1)OCO2)C1Cc2ccccc2CN1S(=O)(=O)c1cccs1 (stereo not shown)	4.05%
N#C/C(N)=C(/C#N)N=Cc1cccc(Cl)c1	4.99%
O=C(NCCC1=CCCCC1)c1ccc(Br)o1	-4.78%
Cc1ccc(NC(=S)NCC2CCCO2)cc1C (stereo not shown)	-1.97%
Cc1cc(N/N=C/c2ccccc2)nc(NCc2ccccc2)n1	-2.93%
